In PubChem BioAssay AID1159580 (chemical genetic matrix, 2015):
Among all 5,500 compounds or so, about 2,000 (36%) were called active. Inconclusive results (about 18%) are left out. Cut-off read from the data, not from the text of the source: active = normalized growth mostly below about 0.91 (no sharp cut-off); inconclusive = no clear call, values can overlap the other calls; inactive = mostly above about 0.92. Some of the results follow.

Experiment: chemical genetic growth profiling, strain panel (AID 1159580);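 note: tested at 20 µM; growth read once vehicle control cultures reached saturation at 30 °C; 1 = growth at the plate median or of vehicle wells; lower values mean less growth of the strain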
Conditions: S. cerevisiae deletion strains, growth OD
[1] = locus YDL101C, strain DUN1, active compounds read low
[2] = locus YHR030C, strain SLT2, active compounds read low
[3] = locus YDR150W, strain NUM1, active compounds read low
[4] = locus YNL153C, strain GIM3, active compounds read low
[5] = locus YPL055C, strain LGE1, active compounds read low

Measured: normalized growth

O=C1/C(=C/c2ccccn2)CCc2ccccc21
active: locus YLR113W, strain HOG1, active compounds read low 0.742
inactive: locus YAR019C, strain CDC15, active compounds read low 0.923 | locus YBL105C, strain PKC1, active compounds read low 0.944 | locus YBR135W, strain CKS1, active compounds read low 0.95 | locus YBR136W, strain MEC1, active compounds read low 0.929 | locus YBR160W, strain CDC28, active compounds read low 0.957 | locus YDL017W, strain CDC7, active compounds read low 0.954 | locus YDL028C, strain MPS1, active compounds read low 0.94 | [1] 0.948 | locus YDL108W, strain KIN28, active compounds read low 0.936 | locus YDL132W, strain cdc53, active compounds read low 0.936 | locus YDL214C, strain PRR2, active compounds read low 0.927 | locus YDR052C, strain DBF4, active compounds read low 0.96 | locus YDR054C, strain cdc34, active compounds read low 0.937 | locus YDR226W, strain ADK1, active compounds read low 0.948 | locus YDR477W, strain SNF1, active compounds read low 0.897 | locus YER123W, strain YCK3, active compounds read low 0.814 | locus YER133W, strain GLC7, active compounds read low 0.897 | locus YFL009W, strain cdc4, active compounds read low 0.929 | locus YFL029C, strain CAK1, active compounds read low 0.912 | locus YFR003C, strain YPI1, active compounds read low 0.954 | locus YFR019W, strain FAB1, active compounds read low 0.951 | locus YFR028C, strain CDC14, active compounds read low 0.935 | locus YGR040W, strain KSS1, active compounds read low 0.837 | locus YGR052W, strain FMP48, active compounds read low 0.919 | locus YGR092W, strain DBF2, active compounds read low 0.813 | [2] 0.88 | locus YHR079C, strain IRE1, active compounds read low 0.869 | locus YHR082C, strain KSP1, active compounds read low 0.921 | locus YHR205W, strain SCH9, active compounds read low 0.878 | locus YIL147C, strain SLN1, active compounds read low 0.939 | locus YJL095W, strain BCK1, active compounds read low 0.863 | locus YJL128C, strain PBS2, active compounds read low 0.937 | locus YJL157C, strain FAR1, active compounds read low 0.939 | locus YJR016C, strain ILV3, active compounds read low 0.94 | locus YJR066W, strain TOR1 (second series), active compounds read low 0.633 | locus YJR066W, strain TOR1, active compounds read low 0.855 | locus YKL048C, strain ELM1, active compounds read low 0.952 | locus YKL067W, strain YNK1, active compounds read low 0.928 | locus YKL101W, strain HSL1, active compounds read low 0.922 | locus YKL193C, strain SDS22, active compounds read low 0.937 | locus YKL203C, strain TOR2, active compounds read low 0.912 | locus YLR133W, strain CKI1, active compounds read low 0.935 | locus YLR403W, strain SFP1, active compounds read low 0.869 | locus YML070W, strain DAK1, active compounds read low 0.896 | locus YMR001C, strain CDC5, active compounds read low 0.944 | locus YMR205C, strain PFK2 (second series), active compounds read low 0.948 | locus YMR277W, strain FCP1, active compounds read low 0.939 | locus YNL006W, strain LST8, active compounds read low 0.967 | locus YNL020C, strain ARK1, active compounds read low 0.948 | locus YNL161W, strain CBK1, active compounds read low 0.941 | locus YNL183C, strain NPR1, active compounds read low 0.84 | locus YNL207W, strain RIO2, active compounds read low 0.943 | locus YNL222W, strain SSU72, active compounds read low 0.942 | locus YNL307C, strain MCK1 (second series), active compounds read low 0.913 | locus YOL078W, strain AVO1, active compounds read low 0.935 | locus YOL136C, strain PFK27, active compounds read low 0.919 | locus YOR061W, strain CKA2, active compounds read low 0.934 | locus YOR119C, strain RIO1, active compounds read low 0.91 | locus YOR231W, strain MKK1, active compounds read low 0.875 | locus YOR329C, strain SCD5, active compounds read low 0.948 | locus YPL031C, strain PHO85, active compounds read low 0.874 | locus YPL153C, strain RAD53, active compounds read low 0.883 | locus YPL204W, strain HRR25, active compounds read low 0.862 | locus YPL209C, strain IPL1, active compounds read low 0.944 | locus YPL256C, strain CLN2, active compounds read low 0.861 | locus YPR025C, strain CCL1, active compounds read low 0.945 | locus YPR106W, strain ISR1, active compounds read low 0.96 | locus YPR111W, strain DBF20, active compounds read low 0.955 | strain NNK1, active compounds read low 0.967 | strain TSCII, active compounds read low 0.93

Cc1ccc(/C=C2\CCc3ccccc3C2=O)o1
active: locus YAL013W, strain DEP1, active compounds read low 0.451 | locus YBR229C, strain ROT2, active compounds read low 0.43 | [1] 0.472 | locus YDL134C, strain PPH21, active compounds read low 0.381 | [3] 0.563 | locus YEL061C, strain CIN8, active compounds read low 0.531 | locus YGR078C, strain PAC10, active compounds read low 0.794 | [2] 0.126 | locus YHR087W, strain rtc3, active compounds read low 0.528 | locus YJR043C, strain POL32, active compounds read low 0.421 | locus YJR075W, strain HOC1, active compounds read low 0.676 | locus YLR039C, strain RIC1, active compounds read low 0.275 | locus YLR058C, strain SHM2 (second series), active compounds read low 0.934 | locus YLR085C, strain ARP6, active compounds read low 0.208 | locus YLR262C, strain YPT6, active compounds read low 0.354 | locus YML094W, strain GIM5, active compounds read low 0.347 | locus YMR219W, strain ESC1, active compounds read low 0.765 | locus YMR263W, strain SAP30, active compounds read low 0.464 | [4] 0.459 | locus YNL298W, strain CLA4 (second series), active compounds read low 0.315 | locus YNL322C, strain KRE1, active compounds read low 0.755 | locus YNR030W, strain Alg12, active compounds read low 0.205 | [5] 0.263 | locus YPL241C, strain CIN2, active compounds read low 0.224 | locus YPR135W, strain CTF4, active compounds read low 0.264

Oc1ccc(-c2nc(-c3ccc(F)cc3)c(-c3ccncc3)[nH]2)cc1
inactive: locus YAL040C, strain CLN3, active compounds read low 0.975 | locus YCL061C, strain MRC1 (second series), active compounds read low 1.01 | [3] 1 | locus YER002W, strain NOP16, active compounds read low 1 | locus YMR307W, strain GAS1, active compounds read low 1.02 | [4] 0.999 | locus YNL175C, strain NOP13, active compounds read low 1.03 | locus YNL197C, strain WHI3, active compounds read low 1.02 | locus YNL224C, strain SQS1, active compounds read low 1.02 | locus YOR083W, strain WHI5 (second series), active compounds read low 1.03 | [5] 1.02
